# Several values for one entry are separate records, joined by “and”; a condition that tells them apart may be missing. Equal values may be shown once. A structure can be active in one record and inactive in another. Activity calls are given as the source filed them. How the source made its calls: active means hit-call score of the fitted dose curve at least 0.9, where 1 is the maximum; inactive means score below 0.9.
# Read-out: Macrophage colony-stimulating factor (MCSF), CSF1 (gene 1435)
# Test: BSK_hDFCGF_MCSF: BioMAP Diversity Plus: hDFCGF Assay for Macrophage colony-stimulating factor (MCSF) Biomarker Activity (AID 2283060)
# Settings: primary human foreskin fibroblasts; actives raise or lower the signal
# Method: BSK_hDFCGF is a cell-based, multiplexed-readout assay that uses foreskin fibroblast, a human skin primary cell, with measurements taken at 24 hours after chemical dosing in a 96-well plate.BSK_hDFCGF_MCSF is an assay component measured in the BSK_hDFCGF assay. It measures M-CSF antibody related to regulation of gene expression using ELISA technology.Data from the assay component BSK_hDFCGF_MCSF was analyzed into 1 assay endpoint. This assay endpoint, BSK_hDFCGF_MCSF, was analyzed with bidirectional fitting relative to DMSO as the negative control and baseline of activity. Using a type of binding reporter, gain or loss-of-signal activity can be used to understand changes in the signaling as they relate to the gene CSF1. Furthermore, this assay endpoint can be referred to as a primary readout, because this assay has produced multiple assay endpoints where this one serves a signaling function. To generalize the intended target to other relatable targets, this assay endpoint is annotated to the cytokine intended target family, where the subfamily is colony stimulating factor.
# The levels of cell surface (or secreted, indicated by the prefix "s") biomarker endpoints were measured by ELISA. Overt cytotoxicity to cells in confluent adherent cultures (all systems other than the BT system) was assessed by measuring total protein levels using sulforhodamine B (SRB) staining in parallel cultures at the time of biomarker measurements, indicated as SRB endpoints. For proliferation assays for adherent cell types, individual cell types are cultured at sub-confluence and relative cell numbers quantified by SRB staining at time points optimized for each system (48 h: 3C and CASM3C systems; 72 h: BT and HDF3CGF systems; 96 h: SAg system). SRB was performed by staining cells with 0.1% SRB after fixation with 10% TCA and reading wells at 560 nm.Viability and proliferation of PBMC (T cells) was quantified by Alamar Blue reduction for the SAg and BT systems. For PBMC viability (referred to as PBMC Cytotoxicity within the assay endpoint names), cells were plated (75,000/well in a 96-well plate) and then chemical samples added for 1 h before addition of activators, SEB and TSST-1 (20 ng/mL final concentration each). Cells were incubated for 90 h. Then, Alamar Blue (20 uL/well) (Invitrogen, Cat DAL1100) was added for 6 h, and the plates were read with a fluorescence microplate reader at 546/580 nm (excitation/emission). For PBMC proliferation, cells were plated and activated as above but incubated for only 16 h prior to addition of Alamar Blue. Plates were read after 6 h.
SMILES,outcome,AC50
COc1nc(NC(C)C)nc(NC(C)C)n1,inactive,–
CCNc1nc(Cl)nc(NCC)n1,inactive,–
CS/C(C)=N/OC(=O)N(C)SN(C)C(=O)O/N=C(\C)SC,inactive,–
CNC(=S)S,inactive,–
O=C(Nc1ccccc1)Nc1ccnc(Cl)c1,inactive,–
Cc1c(F)c(F)c(COC(=O)C2C(/C=C(\Cl)C(F)(F)F)C2(C)C)c(F)c1F (stereo not given),–,3.03 µM (active)
CCc1nn(C)c(C(=O)NCc2ccc(C(C)(C)C)cc2)c1Cl,–,23.9 µM (active)
Cc1ccc(-c2c(Cl)nc(C#N)n2S(=O)(=O)N(C)C)cc1,–,14.3 µM (active)
O=C(O)COc1nc(Cl)c(Cl)cc1Cl,inactive,–
O=C(O)c1nc(Cl)ccc1Cl,inactive,–
CCON=C(CC)C1=C(O)CC(c2c(C)cc(C)cc2C)CC1=O (stereo not given),inactive,–
COC(=O)C(C)Oc1ccc(Oc2ccc(Cl)cc2Cl)cc1 (stereo not given),inactive,–
CCCN(CCC)c1c([N+](=O)[O-])cc(S(N)(=O)=O)cc1[N+](=O)[O-],inactive,32.9 µM (active) and 30.5 µM (active) and 31.2 µM (active)
CCOC(=O)C(Cl)Cc1cc(-n2nc(C)n(C(F)F)c2=O)c(F)cc1Cl (stereo not given),inactive,–
C=CCC1=C(C)C(OC(=O)C2C(C=C(C)C)C2(C)C)CC1=O (stereo not given),–,31.2 µM (active) and 38.4 µM (active) and 29.1 µM (active)
CC(C)C1(C)N=C(c2nc3ccccc3cc2C(=O)O)NC1=O (stereo not given),inactive,–
COc1nc(C)nc(NC(=O)NS(=O)(=O)c2ccccc2CCC(F)(F)F)n1,inactive,–
N#Cc1nn(-c2c(Cl)cc(C(F)(F)F)cc2Cl)c(N)c1S(=O)C(F)(F)F (stereo not given),inactive,–
C=CCC1=C(C)[C@@H](OC(=O)[C@@H]2[C@@H](C=C(C)C)C2(C)C)CC1=O,–,32.2 µM (active)

SMILES,outcome,AC50
CC(C)Oc1cc(-n2nc(C(C)(C)C)oc2=O)c(Cl)cc1Cl,–,15.2 µM (active)
CCCCC(CC)COC(=O)c1ccccc1C(=O)OCC(CC)CCCC (stereo not given),inactive,–
CC(Oc1ccc(Cl)cc1Cl)C(=O)O (stereo not given),inactive,–
COP(N)(=O)SC (stereo not given),inactive,–
CON(C)C(=O)Nc1ccc(Cl)c(Cl)c1,inactive,–
CC1COC(Cn2cncn2)(c2ccc(Oc3ccc(Cl)cc3)cc2Cl)O1 (stereo not given),–,32.2 µM (active)
Cc1cc(Cl)ccc1OCC(=O)O,inactive,–
CN(C)C(=S)SSC(=S)N(C)C,–,4.39 µM (active)
CCOP(=S)(OCC)SCn1c(=O)oc2cc(Cl)ccc21,–,14.3 µM (active)
COC(=O)C=C(C)OP(=O)(OC)OC,–,0.157 µM (active)
CCCCOC(=O)c1ccccc1C(=O)OCCCC,inactive,12 µM (active)
Oc1ccccc1-c1ccccc1,inactive,–
COc1nc(C)nc(NC(=O)NS(=O)(=O)c2ccccc2Cl)n1,inactive,–
CCCCNC(=O)n1c(NC(=O)OC)nc2ccccc21,inactive,–
CCOc1cc(Oc2ccc(C(F)(F)F)cc2Cl)ccc1[N+](=O)[O-],–,6.77 µM (active)
CNC(=O)ON=CC(C)(C)SC,inactive,–
CCOC(=O)CC(SP(=S)(OC)OC)C(=O)OCC (stereo not given),inactive,–
CCCCNC(=O)OCC#CI,–,5.14 µM (active) and 9.67 µM (active)
COP(=S)(OC)Oc1nc(Cl)c(Cl)cc1Cl,–,30 µM (active)

# From PubChem BioAssay (EPA / NIEHS)
